Laboratory results: PubChem BioAssay (EPA / NIEHS)
Several values for one entry are separate records, joined by “and”; a condition that tells them apart may be missing. Equal values may be shown once. Activity calls are given as the source filed them. Rule for the calls: active = hit-call score of the fitted dose curve at least 0.9, where 1 is the maximum; inactive = score below 0.9.

Assay: ATG_TGFb_CIS: Attagene CIS-FACTORIAL HepG2 Assay for human Transforming Growth Factor (TGF) (AID 2282967)
Settings: HepG2 Attagene CIS TGFb reporter, mRNA transcription; actives raise or lower the signal
Procedure, shortened: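 After a 24-hour incubation with compound, transfected HepG2 cells were lysed for RNA; reporter cDNA was amplified, fluorescently end-labeled and separated by CE. DMSO served as baseline for bidirectional fits.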

outcome, inactive:
CCCCOC(=O)CC(CC(=O)OCCCC)(OC(C)=O)C(=O)OCCCC, Cc1cn([C@H]2C[C@H](N=[N+]=[N-])[C@@H](CO)O2)c(=O)[nH]c1=O, CCCCCCCCCCCC[N+](C)(C)C, NC(=O)c1nc(-c2cccc(-c3cc(F)ccc3OCC(F)(F)C(F)(F)F)c2)n[nH]1, CCCCCCCCCCCO

Assay: ATG_VDRE_CIS: Attagene CIS-FACTORIAL HepG2 Assay for human Vitamin D Receptor Element (VDRE) (AID 2282968)
Settings: HepG2 VDRE cis-reporter transcription, actives raise or lower the signal
Procedure, shortened: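 HepG2 cells transiently transfected with cis-element reporter units, dosed 24 h; reporter mRNA measured by RT-PCR, 6-FAM labeling, HpaI digestion and capillary electrophoresis. Activity fitted bidirectionally against DMSO baseline.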

outcome, inactive:
OCCO, CCCCCCCCCC(=O)O, CN(C)c1ccc(C(=C2C=CC(=[N+](C)C)C=C2)c2ccc(N(C)C)cc2)cc1, Cc1cc(F)ccc1-c1cc(N2CC[C@@H](O)[C@H]2CO)ncc1N(C)C(=O)C(C)(C)c1cc(C(F)(F)F)cc(C(F)(F)F)c1, CCO[Si](CCCNC(N)=O)(OCC)OCC, O=C=NCCCCCCN=C=O, COc1cccc([C@H](O)C2CCN(CCc3ccc(F)cc3)CC2)c1OC, Cc1ncc(CO)c(CO)c1O, COc1ccc2cc(S(=O)(=O)N[C@H](CC(=O)N[C@H](Cc3ccc(CN4[C@H](C)CCC[C@@H]4C)cc3)C(=O)N(C)C(C)C)c3ccc4c(c3)OCO4)ccc2c1, Cc1ccc2oc(CN(Cc3ccccc3)C(=O)Nc3c(F)cc(F)cc3F)c(-c3ccc(Cl)cc3)c2c1, CC1(C)NC(=O)N(c2ccc([N+](=O)[O-])c(C(F)(F)F)c2)C1=O, CN(C)C(=O)C1(N2CCCCC2)CCN(CC[C@@]2(c3ccc(Cl)c(Cl)c3)CN(C(=O)c3ccccc3)CCO2)CC1, Oc1ccc2ccccc2c1, CCOC(=O)O[C@H](C)OC(=O)c1ccc2c(c1)cc(C(=O)NC1CCN(C(C)C)CC1)n2Cc1cc(-c2ccc(Cl)s2)on1, COCC(C)OCC(C)OCC(C)O (centres undefined), CC(O)CC(C)(C)O (centres undefined), Cc1ccc(C(C)C)cc1, Cc1cc2c(cc1C(F)(F)F)N(C(=O)Nc1ccc(Oc3cccnc3C)nc1)CC2, Cc1cn([C@H]2C[C@H](N=[N+]=[N-])[C@@H](CO)O2)c(=O)[nH]c1=O, CCCCCCCCCCCC[N+](C)(C)C, CCCCCCCCCCCO

AC50, active:
Cc1oc2c(NC(=O)c3c(Cl)cccc3Cl)cccc2c1C(C)(C)O 4.01 µM, CCN(Cc1cccnc1)C(=O)c1cccc(Cl)c1[C@]1(C)C(=O)N(Cc2ccc(OC)cc2OC)c2ccc(Cl)cc21 1.42 µM, CC(=O)N1CCN(c2ccc(OC[C@H]3CO[C@](Cn4ccnc4)(c4ccc(Cl)cc4Cl)O3)cc2)CC1 8.88 µM, Clc1ccccc1C(c1ccccc1)(c1ccccc1)n1ccnc1 4.84 µM, CC(C)(C)c1cc(/C=C2\SC(N)=NC2=O)cc(C(C)(C)C)c1O 4.48 µM, CN1C(=O)N(c2ccccc2Br)Cc2cnc(Nc3ccc4c(c3)OCC(CO)O4)nc21 (centres undefined) 4.14 µM, CCCCOC(=O)CC(CC(=O)OCCCC)(OC(C)=O)C(=O)OCCCC 8 µM and 4.3 µM, NC(=O)c1nc(-c2cccc(-c3cc(F)ccc3OCC(F)(F)C(F)(F)F)c2)n[nH]1 13.7 µM
